# PubChem BioAssay (NCI)
# This is part of a sample that, as a whole, favours compounds with a hit. Of some 83,000 tested, about 20% had one in any assay.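 Results are percent growth after 48 hours of single-concentration exposure. 100 means growth as in untreated cells, lower positive values show inhibition; negative values down to -100 show cell death.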 Values without a mark were called inactive. Calls of active or inactive are those of the source. How the source made its calls: active means growth percent below 10; inactive means the rest.
# How the values were obtained:
# Experiment in all cases: NCI-60 one-dose screen, 48 h (100 = growth as untreated, 0 = no growth, -100 = all killed)
# Conditions in all cases: 10 µM unless noted
# SR leukemia = test system: SR leukemia
# RPMI-8226 leukemia = test system: RPMI-8226 leukemia
# OVCAR-8 ovarian = test system: OVCAR-8 ovarian
# OVCAR-5 ovarian = test system: OVCAR-5 ovarian
# OVCAR-4 ovarian = test system: OVCAR-4 ovarian
# SK-OV-3 ovarian = test system: SK-OV-3 ovarian
# IGROV1 ovarian = test system: IGROV1 ovarian
# OVCAR-3 ovarian = test system: OVCAR-3 ovarian
# HS 578T breast = test system: HS 578T breast
# NCI/ADR-RES ovarian = test system: NCI/ADR-RES ovarian
# T-47D breast = test system: T-47D breast
# BT-549 breast = test system: BT-549 breast
# MDA-MB-435 melanoma = test system: MDA-MB-435 melanoma
# SW-620 colon = test system: SW-620 colon
# MCF7 breast = test system: MCF7 breast
# HCT-116 colon = test system: HCT-116 colon
# HCC-2998 colon = test system: HCC-2998 colon
# KM12 colon = test system: KM12 colon
Structure (SMILES),growth (SR leukemia),growth (RPMI-8226 leukemia),growth (OVCAR-8 ovarian),growth (OVCAR-5 ovarian) [%],growth (OVCAR-4 ovarian),growth (SK-OV-3 ovarian),growth (IGROV1 ovarian),growth (OVCAR-3 ovarian),growth (HS 578T breast),growth (NCI/ADR-RES ovarian),growth (T-47D breast) [%],growth (BT-549 breast),growth (MDA-MB-435 melanoma),growth (SW-620 colon),growth (MCF7 breast),growth (HCT-116 colon),growth (HCC-2998 colon),growth (KM12 colon)
NC1N=C(SCC(=O)N2CCN(c3cc4c(cc3F)c(=O)c(C(=O)O)cn4C3CC3)CC2)NC(=O)/C1=C/c1ccc(Cl)cc1 (stereo not drawn),110%,101%,102%,104,99.5%,114%,104%,109%,106%,105%,97.9,122%,105%,104%,105%,101%,109%,107%
Cc1ccc(S(=O)(=O)n2cc(C(=O)C(=O)Nc3ccncc3)c3ccccc32)cc1,28.8%,37.5%,43.2%,57.6,56%,96.6%,45.1%,-12.1% (active),23.2%,5.21% (active),48.4,37.5%,1.27% (active),11.2%,19.5%,17.5%,52.8%,29.1%
CO[C@H]1NC(=O)N(S(=O)(=O)c2ccc(Cl)cc2)[C@@H]1OC,93.9%,96.1%,106%,111,108%,102%,124%,108%,100%,110%,105,108%,97.3%,108%,99.4%,110%,110%,103%
Cn1ccc(Nc2nccc(Oc3ccc(C(=O)Nc4cccc(F)c4)c(Cl)c3)n2)c1,98.3%,107%,88.2%,87.9,67%,15.9%,62.4%,55.6%,96.9%,96.6%,38.8,80.5%,81.3%,85.4%,85.9%,86.8%,81.9%,102%
COc1cc(-c2ncn(/C=C\C(=O)OC(C)C)n2)cc(C(F)(F)F)c1,2.46% (active),67.5%,9.36% (active),18.4,0.627% (active),28.1%,14.3%,-42.1% (active),-7.75% (active),2.76% (active),16.3,-62.6% (active),-34.7% (active),0.254% (active),-24.5% (active),2.85% (active),-39.8% (active),0.0792% (active)
CC(C)(C)OC(=O)NCCc1ccc(N=C=S)cc1,22.5%,9.22% (active),86%,82.7,76.9%,97.1%,71.8%,72.7%,92.3%,75.6%,41.5,62.3%,71.3%,71.4%,52%,65.5%,89.9%,60.8%
COc1cccc(/C=C2\Oc3cc(OCCCN4CCCC4)ccc3C2=O)c1,-22.9% (active),61.6%,91.4%,89.1,112%,109%,73.6%,87.2%,92.5%,89.1%,88.1,92.6%,99.2%,92.2%,51.2%,21.1%,85.5%,83.8%
COc1ccc(C2NN=C3c4ccccc4CCC32)cc1 (stereo not drawn),3.17% (active),21.7%,80.4%,90.5,71.4%,77%,16.8%,37.6%,62.3%,29.9%,35.3,67.4%,-15.7% (active),29.9%,5.11% (active),64.4%,67.3%,26.3%
CCN(CC)CCCNc1nccc2ccc(Cl)cc12,94.3%,101%,94.8%,92,108%,100%,118%,105%,109%,105%,106,92.8%,103%,104%,94%,84.9%,106%,111%
Cc1nc2cncc(C#Cc3cncc(C(=O)Nc4ccc(CN5CCN(C)CC5)c(C(F)(F)F)c4)c3)c2nc1C,19.7%,8.79% (active),24.6%,10.5,13.7%,-26.8% (active),-5.34% (active),25.9%,-9.83% (active),18.5%,26.6,37.6%,-1.99% (active),1.45% (active),19%,5.45% (active),30.7%,3.08% (active)
CC(C)(C)Nc1c(-c2cccs2)nc2ncccn12,92.4%,94.2%,104%,108,103%,99.9%,102%,102%,97.8%,104%,93.1,105%,107%,103%,93.8%,98.6%,100%,97.5%
O=C(Nc1ccc(NCCN2CCOCC2)nc1)c1ccc([N+](=O)[O-])cc1,113%,107%,96.2%,105,103%,107%,121%,114%,104%,105%,107,98.6%,97.8%,104%,89.2%,97.2%,101%,104%
CCCCNC(=O)Oc1ccc(/C(=C(\C)c2ccccc2)c2ccc(OCCN(CC)CC)cc2)cc1,14.5%,49.8%,77%,77.7,79.7%,74.5%,77.2%,75.1%,39.8%,84.4%,40.3,72.3%,58.7%,69.7%,33.8%,48.1%,82.6%,60.6%
FC(F)(F)c1ccccc1-c1cn2c(ccc3ccccc32)n1,42.4%,98.6%,93.7%,103,95.2%,80.5%,73.1%,88.3%,71.4%,61.9%,104,80.8%,-25.3% (active),44.2%,77.4%,74.9%,99.2%,87%
COc1cc(C(=O)/C=C/c2ccc3nc(-c4cc(F)cc(F)c4)sc3c2)cc(OC)c1OC,103%,90.7%,104%,97.1,107%,94.5%,96.6%,112%,93.1%,98.7%,102,95.3%,106%,104%,97.5%,87%,93.1%,108%
O=[N+]([O-])c1ccc(OCCCOc2ccccc2)cc1,92.3%,97.7%,105%,107,100%,105%,94.5%,99.3%,108%,99.8%,110,93.1%,99%,107%,93%,97.4%,101%,101%
